We go through 69 molecules from PubChem BioAssay AID1508615 (Milbrandt Lab, Department of Genetics, Washington …, 2020).

Structures are written as SMILES. The campaign covered roughly 1,600 compounds. About 20 (1%) were called active.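 How the source made its calls: active means ratio of uncleaved NAD to its breakdown product ADP-ribose above 4, meaning the enzyme was inhibited; inactive means the rest.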 The full list was thinned out, with actives kept by preference.

Sequence of NAD(+) hydrolase SARM1 (Homo sapiens) (Q6SZW1 whole entry, looked up): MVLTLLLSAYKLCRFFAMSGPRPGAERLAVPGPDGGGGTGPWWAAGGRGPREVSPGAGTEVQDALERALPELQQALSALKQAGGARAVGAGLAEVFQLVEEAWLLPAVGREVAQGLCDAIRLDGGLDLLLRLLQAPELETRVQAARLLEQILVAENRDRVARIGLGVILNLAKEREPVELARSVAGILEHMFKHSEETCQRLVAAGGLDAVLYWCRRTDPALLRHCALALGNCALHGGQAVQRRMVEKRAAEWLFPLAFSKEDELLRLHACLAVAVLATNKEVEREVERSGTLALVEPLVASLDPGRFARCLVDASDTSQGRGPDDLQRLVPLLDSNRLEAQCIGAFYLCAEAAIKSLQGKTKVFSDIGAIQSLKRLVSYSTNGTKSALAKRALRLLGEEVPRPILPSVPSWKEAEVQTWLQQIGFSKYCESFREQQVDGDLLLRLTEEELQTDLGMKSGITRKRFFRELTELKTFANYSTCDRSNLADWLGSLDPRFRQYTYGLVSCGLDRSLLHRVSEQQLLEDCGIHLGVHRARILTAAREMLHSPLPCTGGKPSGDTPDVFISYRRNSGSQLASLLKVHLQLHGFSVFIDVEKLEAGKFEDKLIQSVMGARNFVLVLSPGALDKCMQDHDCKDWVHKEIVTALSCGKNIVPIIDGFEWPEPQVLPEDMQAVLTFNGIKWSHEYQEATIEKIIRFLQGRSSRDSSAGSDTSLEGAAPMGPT

This test has as its target NAD(+) hydrolase SARM1 (Homo sapiens) (UniProt Q6SZW1). Description: SARM1 TIR NADase inhibitors by HPLC, primary screen, cell lysate, HPLC readout (AID 1508615).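 Further: substrate NAD at 5 µM with 60 min at 37 °C.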 To be noted: HEK293T SAM-TIR lysate, at 5 µM, stronger effect = higher value.
For `O=C1c2cc([N+](=O)[O-])ccc2-c2cc(Br)c(N=C(NO)C(F)(F)F)cc21`, the NAD/ADPR ratio is 3 (inactive).
In the case of `Cc1cccc2c1c1ccc3c(c1n2C)C(=O)C=CC3=O` it was 8.3 (active).
To `O=C(O)c1ccc(NCc2nc3ccccc3[nH]2)cc1` belongs 3 (inactive); to `CCOC(=O)Cc1c[nH]c(=S)[nH]c1=O`, 3 (inactive); to `CCOC(=O)c1ccc2c(c1)NCc1cccc(OC)c1O2`, 3 (inactive).
Turning to `COc1cccc(NC(=S)Nc2ccc(O)cc2)c1`, the NAD/ADPR ratio was 3 (inactive).
In the case of `CN1C(=O)CC2(C)C1=CCc1scnc12` (centres undefined) it was 3 (inactive); in that of `Cc1c(N2CCCC2)cc2c(c1NC(=O)c1ccccc1Cl)C(C)(C)CC2(C)C`, 3 (inactive); in that of `O=c1[nH]cnc(CN2CCCCC2)c1O`, 3 (inactive).
In the case of `C=CCN1CCN(c2ccncc2S(=O)(=O)N2CCN(C)CC2)CC1` it was 3 (inactive); in that of `OC(C#Cc1ccccc1)(c1ccccc1)c1ccccc1`, 3 (inactive).
To `CCOc1ccc(NC(=O)c2cc3ccccc3cc2O)cc1` belongs 3 (inactive); to `O=C(c1ccccc1)c1ccc(Sc2ccc([N+](=O)[O-])cc2)cc1`, 3 (inactive); to `S=C(Sc1ccc(Cl)cc1)Sc1ccc(Cl)cc1`, 3 (inactive).
Consider `C(=C\c1ccccn1)/c1ccccn1`, for which the NAD/ADPR ratio is 3 (inactive).
In the case of `CN(C)c1nc(=Nc2cccc(Cl)c2)ss1` it was 11.3 (active); in that of `Cc1ccc2c(c1)c1ccc3c(c1n2C)C(=O)C=CC3=O`, 5.6 (active).
To `O=C(c1ccccc1)C1C(c2ccccc2)C1[N+](=O)[O-]` (centres undefined) belongs 5.3 (active); to `Cn1c2ccccc2c2ccc3c(c21)C(=O)C=CC3=O`, 12.5 (active); to `Cc1ccc(N=Nc2ccc(C)cc2NC(=O)Nc2ccccc2F)cc1`, 3 (inactive).
In the case of `C=CCN(CC=C)C(=O)Nc1cc(OC)ccc1OC` it was 3.2 (inactive); in that of `O=C(Nc1ccc(C(=O)O)c(O)c1)c1ccccc1`, 3 (inactive).
As to `COc1ccc2c(c1)c1ccc3c(c1n2C)C(=O)C=CC3=O`, the NAD/ADPR ratio was 7.6 (active).
`CC(=O)Nc1cc(NC(C)=O)ncn1`: the NAD/ADPR ratio is 3 (inactive).
To `CCCCSc1nc(C(=O)O)cc(=O)[nH]1` belongs 3 (inactive); to `O=C(O)C(Cc1ccccc1N(CCO)CCO)N1C(=O)c2ccccc2C1=O` (centres undefined), 3 (inactive).
To `CCOC(=O)c1c[nH][nH]c1=O` belongs 3 (inactive).
Regarding `Clc1ccc(SCNc2ccccc2Cl)cc1`, the NAD/ADPR ratio is 3 (inactive).
In the case of `CC1CCC(C(C)C)C(NC(=O)c2ccncc2)C1` (centres undefined) it was 3 (inactive); in that of `CN(C)c1nc(=NCc2ccco2)ss1`, 9.7 (active); in that of `Cc1ccc([N+](=O)[O-])cc1NC(=O)Nc1cccc(F)c1`, 3 (inactive).
In the case of `c1ccn(CCc2ccncc2)c1` it was 3 (inactive).
To `Cn1cnc([N+](=O)[O-])c1Sc1nnc(-c2cccnc2)n1C` belongs 3 (inactive); to `O=C(/C=C/c1cccnc1)c1ccccc1O`, 3 (inactive); to `C=CCOc1ccnc(-c2ccccc2)n1`, 3 (inactive).
Turning to `O=C(NC1CCCCC1)c1cc2ccccc2cc1O`, the NAD/ADPR ratio was 3 (inactive).
To `CC1(C)CC2(C)OC2C2(C1)N=NC(=Nc1ccccc1)O2` (centres undefined) belongs 3 (inactive); to `Cc1ccc(N2CCN(CC(O)COc3cccc(C)c3)CC2)cc1` (centres undefined), 3 (inactive).
In the case of `Cc1cc(=O)n2c3c(c4c(cc13)c(CN(C)C)cc(=O)n4C)OC2` it was 3 (inactive); in that of `CC1(C)CCCC2(C)C(OCCO)=CC(=O)C=C12` (centres undefined), 3 (inactive); in that of `Cc1nnc(Cc2ccccc2)c2n[nH]c(C)c12`, 3 (inactive).
To `CCOC(=O)Cc1cc(=O)[nH]n(-c2ccccc2)c1=O` belongs 3 (inactive); to `CCOc1ccc(NC(=O)N(O)C2(C#N)CCCCC2)cc1`, 3 (inactive); to `Cn1ncc2c(Nc3ccccc3Cl)nc(Nc3ccccc3Cl)nc21`, 3 (inactive).
As for `O=C1OCC/C1=C\OCCCO/C=C1\CCOC1=O`, the NAD/ADPR ratio was 3 (inactive).
To `Nc1ccc(C(=O)Nc2ccc(Nc3ccncc3)cc2)cc1` belongs 3 (inactive); to `COc1ccc2nc3cc(Cl)ccc3c(C#N)c2c1`, 3 (inactive); to `Cc1nc(Nc2ccc(F)cc2)nc(Nc2ccc(F)cc2)c1[N+](=O)[O-]`, 3 (inactive).
To `NC(N)=NC(=S)Nc1ccc(Cl)cc1` belongs 3 (inactive); to `CC1(CN2CCCC2)CCC(NC(=O)C(c2ccccc2)c2ccccc2)C(C)(C)O1` (centres undefined), 3 (inactive).
In the case of `Nc1ccc(C(=O)Oc2ccc([N+](=O)[O-])cc2)cc1` it was 3 (inactive).
Turning to `COC(=O)C1=CC(=O)N2CCN=C2S1`, the NAD/ADPR ratio was 3 (inactive).
To `O=c1oc(-c2ccccc2)c(-c2ccccc2)c2ccccc12` belongs 3 (inactive).
In the case of `Cc1oc2c(c(C)nn2-c2ccccc2)c(=O)c1Cl` it was 3 (inactive); in that of `NCc1c(O)ccc2ccccc12`, 3 (inactive).
In the case of `O=C1C=C(c2ccccc2)OC(=O)C1C(=O)c1ccccc1` (centres undefined) it was 3 (inactive).
As for `O=C(OCC1CCC=CO1)C1CCC=CO1` (centres undefined), the NAD/ADPR ratio was 3 (inactive).
To `CC(O)c1nc2c(c(=O)n(C)c(=O)n2C)n1C` (centres undefined) belongs 3 (inactive); to `CSC1=NC=C(C#N)C2=NC(c3ccc(Cl)cc3)NN12` (centres undefined), 3 (inactive).
On to `Nc1ccc(Br)cc1Br`, for which the NAD/ADPR ratio is 3 (inactive).
To `COc1cc(CC(=O)C(=O)O)oc(=O)c1` belongs 3 (inactive).
In the case of `c1ccc2c(c1)cnc1ccccc12` it was 3 (inactive); in that of `Cc1nc2ccc(Cl)cn2c1[N+](=O)[O-]`, 3 (inactive).
As for `O=C(O)C(Cc1cn[nH]n1)=NO`, the NAD/ADPR ratio was 3 (inactive).
`O=C(O)CCC(=O)OCCN(Cc1ccc(Oc2ccc([N+](=O)[O-])cc2)cc1)C(=O)C(Cl)Cl`: the NAD/ADPR ratio was 3 (inactive).
To `O=C1CCC(NC(=O)c2ccccc2)C(=O)N1` (centres undefined) belongs 3 (inactive).
In the case of `COc1cccc(/C=C2\CCc3ccccc3C2=O)c1` it was 3 (inactive); in that of `Cc1cc2nc(-c3ccccn3)c(-c3ccccn3)nc2cc1C`, 3 (inactive).
To `Cc1ccc(C(C)C)cc1NC(=O)Nc1ccc([N+](=O)[O-])cc1` belongs 3 (inactive).
